OPRM1-OPRD1 inv = inverse agonists of human mu-delta opioid receptor heterodimerization; P35372+P41143; cell-based MOR-DOR heterodimer luminescence, inverse agonism; inhibition, % at 9.3 µM; hit rate 0.21% among 340,000; in the data active means inhibition above about 22%, passing the limit was not always enough;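 further: 0% = cells with DMSO and 100% = wells without cells with DMSO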
HTR5A inv ag = inverse agonist of human HTR5A in OPRM1-OPRD1 counter-screen | hit rate 0.083% among 340,000 | inhibition, % at 9.3 µM | HTR5A cell line, luminescence, inverse agonism | P47898 | AID 504634; in the data active means inhibition mostly above about 23%, no sharp cut-off; inactive means mostly below about 18%;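 further: 0% = cells with DMSO and 100% = no-cell wells with DMSO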
Target sequence (P47898 whole entry, looked up): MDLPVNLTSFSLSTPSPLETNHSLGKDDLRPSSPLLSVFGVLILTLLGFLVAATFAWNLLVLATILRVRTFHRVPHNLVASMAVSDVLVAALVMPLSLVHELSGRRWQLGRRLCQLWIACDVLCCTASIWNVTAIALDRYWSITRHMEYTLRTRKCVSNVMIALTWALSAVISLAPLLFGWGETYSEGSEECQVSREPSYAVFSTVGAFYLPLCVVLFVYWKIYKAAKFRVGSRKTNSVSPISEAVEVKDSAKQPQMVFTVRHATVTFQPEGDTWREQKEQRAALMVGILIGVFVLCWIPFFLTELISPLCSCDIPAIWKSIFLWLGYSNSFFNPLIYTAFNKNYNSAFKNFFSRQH
MOR-DOR ag-1 = OPRM1-OPRD1 heterodimerization agonism; activation, % at 9.3 µM; hit rate 0.3% among 340,000; P35372+P41143; cells, luminescence;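 further: 0% = vehicle-treated cells and 100% = reference agonist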
HTR5A ag ctr = HTR5A agonism, opioid heterodimer counter-screen; P47898; HTR5A agonist assay, luminescence, cell-based; activation, % at 9.3 µM; hit rate 0.61% among 340,000; in the data active means activation mostly above about 9.5%, no sharp cut-off; inactive means mostly below about 7.6%;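 further: 0% = cells with vehicle only and 100% = reference agonist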
MOR-DOR ag-2 = opioid heterodimer agonism, HTR5A counter-screen; AID 504913; hit rate 13% among 800; activation, % at 9.3 µM; U2OS counter-screen cells, complementation luminescence, 3 h; shares compounds with HTR5A ag ctr
HTR5A ag confirm = confirmation of human HTR5A agonists; shares compounds with HTR5A ag ctr; HTR5A agonist cell assay, luminescence; activation, % at 9.3 µM; hit rate 17% among 800; AID 504915; in the data active means activation above about 17%;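 further: 0% = cells with vehicle only and 100% = full reference agonist response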
* = called active by the depositor. Only some compounds are listed: those with a hit (about 1.1% of all), similar ones and a draw of the others. Unless noted, no stated cut-off is given here; in the data, active means activation above about 18%; inactive means the rest.

Screening COc1ccc(OCC(=O)NNC(=O)c2c(-c3ccccc3Cl)noc2C)cc1 returned OPRM1-OPRD1 inv 13, HTR5A inv ag 13, MOR-DOR ag-1 -2 and HTR5A ag ctr -3.
For CCOc1ccc(CNC(=O)NS(=O)(=O)c2ccc(OC)cc2)cc1 the results were OPRM1-OPRD1 inv -5, HTR5A inv ag -50, MOR-DOR ag-1 1, HTR5A ag ctr 15*, MOR-DOR ag-2 23* and HTR5A ag confirm 4.
Cn1c(=O)[nH]c(=O)c2[nH]c(CO)nc21 was read as OPRM1-OPRD1 inv 3, HTR5A inv ag 0, MOR-DOR ag-1 -1 and HTR5A ag ctr 0.
O=C(Nc1ccc2nc(SCc3ccc(Cl)cc3)sc2c1)c1ccccc1C(=O)N1CCOCC1 was read as OPRM1-OPRD1 inv -32, HTR5A inv ag -51, MOR-DOR ag-1 7, HTR5A ag ctr 21*, MOR-DOR ag-2 12 and HTR5A ag confirm 6.
`COC(=O)c1cc(NS(=O)(=O)c2ccc(N3CCOCC3)c(NC(C)=O)c2)cc(C(=O)OC)c1` gave OPRM1-OPRD1 inv 16, HTR5A inv ag 1, MOR-DOR ag-1 -3 and HTR5A ag ctr 4.
O=C1Nc2ccccc2Nc2ccccc21 was read as OPRM1-OPRD1 inv 16, HTR5A inv ag -3, MOR-DOR ag-1 -3 and HTR5A ag ctr 1.
`COCCOC(=O)c1c(C)n(C)c2ccc(OC(=O)N3CCOCC3)cc12` gave OPRM1-OPRD1 inv 2, HTR5A inv ag -17, MOR-DOR ag-1 0 and HTR5A ag ctr 1.
Screening CC1(C)Cc2c(C#N)c(N3CCN(C(=O)c4ccco4)CC3)nc(-c3ccco3)c2CS1 returned OPRM1-OPRD1 inv 7, HTR5A inv ag -32, MOR-DOR ag-1 -1, HTR5A ag ctr 18*, MOR-DOR ag-2 0 and HTR5A ag confirm 5.
`CCCCNC(=O)CCn1c(=O)c2ccccc2n(Cc2ccc(Cl)cc2)c1=O` gave OPRM1-OPRD1 inv 5, HTR5A inv ag -47, MOR-DOR ag-1 -1, HTR5A ag ctr 18*, MOR-DOR ag-2 1 and HTR5A ag confirm -2.
Screening Cc1nnc(SCc2ccc(C(=O)O)cc2)s1 returned OPRM1-OPRD1 inv 9, HTR5A inv ag -18, MOR-DOR ag-1 -2, HTR5A ag ctr 16*, MOR-DOR ag-2 2 and HTR5A ag confirm 2.
Screening COc1cc(OC)cc(C(=O)Nc2nnc(NC(=S)Nc3ccccc3)s2)c1 returned OPRM1-OPRD1 inv 1, HTR5A inv ag -15, MOR-DOR ag-1 0, HTR5A ag ctr 15*, MOR-DOR ag-2 2 and HTR5A ag confirm -3.
Screening COc1ccc(S(=O)(=O)Cc2ccc(C(=O)N3CCOCC3)o2)cc1 returned OPRM1-OPRD1 inv 9, HTR5A inv ag -23, MOR-DOR ag-1 -2 and HTR5A ag ctr 8.
For Cc1cccc2c1N(CCCOc1ccccc1)C(=O)C2=O the results were OPRM1-OPRD1 inv 26, HTR5A inv ag -23, MOR-DOR ag-1 -5 and HTR5A ag ctr -3.
N#Cc1ccc(OCC(=O)N2CCN(c3ccc(C(F)(F)F)cn3)CC2)cc1 was read as OPRM1-OPRD1 inv 1, HTR5A inv ag -6, MOR-DOR ag-1 0, HTR5A ag ctr 19*, MOR-DOR ag-2 -1 and HTR5A ag confirm -2.
`Cc1cc(OC(=O)c2cccs2)ccc1C(C)C` gave OPRM1-OPRD1 inv -7, HTR5A inv ag -22, MOR-DOR ag-1 1 and HTR5A ag ctr 9.
COc1cccc(CNC(=O)COC(=O)CNC(=O)c2ccc(-c3ccccc3)cc2)c1 was read as OPRM1-OPRD1 inv 5, HTR5A inv ag -37, MOR-DOR ag-1 -1, HTR5A ag ctr 15*, MOR-DOR ag-2 4 and HTR5A ag confirm -2.
For Cc1ccccc1NC(=O)C(=O)NCCc1c[nH]c2ccccc12 the results were OPRM1-OPRD1 inv -16, HTR5A inv ag -190, MOR-DOR ag-1 3, HTR5A ag ctr 35*, MOR-DOR ag-2 2 and HTR5A ag confirm 61*.
COc1ccccc1OCC(=O)Nc1ccc(NC(=O)COc2ccccc2OC)cc1 was read as OPRM1-OPRD1 inv 4, HTR5A inv ag -58, MOR-DOR ag-1 -1, HTR5A ag ctr 24*, MOR-DOR ag-2 0 and HTR5A ag confirm -1.

Bioassay records deposited in PubChem by The Scripps Research Institute Molecular Screening Center.
